# The full list was thinned out, with hits kept by preference.
# RMI FANCM FP – disruptors of RMI1/RMI2 association with MM2 peptide – biochemical, fluorescence polarization, human, primary screen; RMI core complex (RMI1/RMI2) binding to FANCM MM2 peptide, human; RMI core complex with F-MM2 peptide; hits give low values; FP signal (polarization) at 33 µM; 70,000 tested, 0.58% active; AID 1159607, 2016; in the data active = FP signal below about 40
# Active calls of the source: *; ! = repeats disagree.
SMILES,RMI FANCM FP
COCc1cc(C)nc2oc(C(=O)c3ccccc3)c(N)c12,61
CC(CCC(=O)N/N=C/c1c[nH]c2ccccc12)C1CCC2C3C(O)CC4CC(O)CCC4(C)C3CCC12C (stereo not drawn),21*
N=C(N)c1ccc(OCCCCCOc2ccc(C(=N)N)cc2)cc1,-2*!
CN(C)S(=O)(=O)c1ccc(C(=O)Nc2nnc(Cc3cccs3)o2)cc1,69
O=C(c1cccnc1Oc1ccccc1)N1CCN(C2c3ccccc3-c3ccccc32)CC1,57
CN(/C=C1\Oc2cc(O)ccc2C1=O)Cc1ccccc1,14*
O=C(Nc1ccccc1)c1csc(-c2ccccc2)n1,66
NS(=O)(=O)c1ccc2nc(NC(=O)/C=C/c3ccc([N+](=O)[O-])cc3)sc2c1,64
Oc1c(Cl)cc(Cl)cc1/C=N\NC(=S)Nc1cc(C(F)(F)F)cc(C(F)(F)F)c1,79
c1ccc2c(c1)Nc1nc3ccccc3nc1O2,57
Cc1cc(Nc2ccc(S(=O)(=O)Nc3nccs3)cc2)c2ccc(C(F)(F)F)cc2n1,60
Cc1cc(S(=O)(=O)N2CCN(Cc3ccc4c(c3)OCO4)CC2)c(C)cc1Cl,64
O=C(/C=C/c1cccs1)Nc1nnc(-c2cccs2)o1,62
Cc1ccc(N2CCn3c2nn(CC(=O)c2ccc(Cl)cc2)c(=O)c3=O)cc1,59
CCN1CCc2c(sc(NC(=O)CCS(=O)(=O)c3ccc(F)cc3)c2C(N)=O)C1,37*
COc1cc(OC)cc(-c2noc(CSc3nc4ccccc4c(=O)n3Cc3ccco3)n2)c1,82
O=c1/c(=C\c2ccc(Cl)cc2)sc2nc(-c3ccc(Cl)cc3)nn12,59
CS(=O)(=O)Nc1ccc2c(c1)CN(C(=O)c1ccco1)CC2,64
COC(=O)/C(C#N)=C(\C#N)c1ccc(Br)o1,26*
O=C(c1ccc2c(c1)OCCO2)N1CCCCC1,-20*
Cc1cc(C)n(CC(O)Cn2c3c(c4cccc(Cl)c42)CCCC3)n1 (stereo not drawn),60
O=C(COc1cccc2ccccc12)N1CCN(c2ccc3nnc(C4CC4)n3n2)CC1,65
Cc1ccc(NC(=S)NC(C)(C)C)c([N+](=O)[O-])c1,50
CC(=O)c1ccc(NC(=O)CSc2nc3ccccc3o2)cc1,58
Brc1ccc(-c2ccc(Br)s2)s1,63
SMILES,RMI FANCM FP
CCOCCn1c(=NC(=O)C2CCCCN2S(=O)(=O)c2ccc(Cl)s2)sc2cccc(F)c21 (stereo not drawn),67
Cc1ccc(S(=O)(=O)N(Cc2ccco2)CC(O)Cn2c3ccccc3c3ccccc32)cc1 (stereo not drawn),59
COc1ccc(-c2cc(C(F)(F)F)n3nc(-c4cccs4)cc3n2)cc1OC,9*
Cc1ccc(S(=O)(=O)N=C2C=CC(=NS(=O)(=O)c3ccc(C)cc3)C=C2)cc1,0*
O=S(=O)(NCCOc1ccc2c(c1)OCO2)c1ccccc1C(F)(F)F,61
CN1CCN(C(CNC(=O)c2cc3ccccc3oc2=O)c2ccc3c(c2)CCN3C)CC1 (stereo not drawn),61
O=C(CC1NCCN(Cc2ccccc2)C1=O)N/N=C\c1cc(Cl)cc(Cl)c1O (stereo not drawn),35*!
Cc1ncc(CO)c2c1Oc1[nH]c(-c3ccc(F)cc3)nc(=S)c1C2,61
NC(=O)NC(=O)Cc1nc2ccccc2s1,53
Fc1cccc2sc(Nc3nc4c(F)cccc4s3)nc12,70
CC(=O)N1CCN(c2c(C)cnc3c2c(=O)n(CC(=O)N2CCc4ccccc42)c(=O)n3C)CC1,67
O=C(Nc1nc2c(s1)CCc1ccccc1-2)c1nc2ccccc2s1,58
CC(C)(C)NC[C@H](O)COc1cccc2c1CCCC2=O,55
Cn1c(=O)c2c(SCc3ccc(F)cc3)ccnc2n(C)c1=O,55
CC(c1ccccc1)N1C(=O)/C(=C\c2cccnc2)SC1=S (stereo not drawn),26*
O=C(c1ccc(CNS(=O)(=O)c2ccccc2F)cc1)N1CCC(Cc2ccccc2)CC1,81
O=C(Cc1cc(=O)[nH]c(=O)[nH]1)NCCC1=CCCCC1,59
COc1ccc2nc(-c3ccc(NS(=O)(=O)c4cccs4)cc3)cn2n1,74
O=S(=O)(NCC(c1ccsc1)N1CCCCCC1)c1cccs1 (stereo not drawn),64
CC(=O)NC(=O)/C(C#N)=C/N1CCN(c2ccccc2)CC1,53
CC1CCN(C(=O)Cc2csc3nc(-c4ccc(F)cc4)cn23)CC1,63
COC(=O)Nc1ccc2c(c1)NC(=O)C(C)(C)CO2,66
C/C(=N/N=c1/sc(C)c(-c2ccccc2)n1Cc1ccco1)c1ccccc1,59
CC(/C=C1\SC(=O)NC1=S)=C\c1ccccc1,36
Cc1nn2c(N)csc2nc1=O,19*
SMILES,RMI FANCM FP
COCC(=O)Nc1c(C)nc2ccc(Cl)cn2c1=O,55
Cc1ccc(C)c(OCC(=O)N2CCC(C)CC2)c1,67
CCS(=O)(=O)Nc1ccc2c(c1)OCC(C)(C)C(=O)N2,64
NC(=O)c1cccc(N=Cc2ccc[nH]2)c1,67
Cc1ccc(C(=O)NCCn2ncc3c(=O)n(Cc4cccc(F)c4)cnc32)cc1C,67
Fc1ccc(Cn2c3ccccc3c3nn4cnnc4nc32)cc1,28*
O=C(OCc1nc2ccccc2s1)c1nc2ccccc2s1,62
Cc1nc2sc(C)c(C)n2c(=O)c1NC(=O)CCCc1ccccc1,64
Cn1c(=O)cc2c3c(c(Br)ccc31)C(=O)c1ccccc1-2,60
O=C(Nc1cccc(-c2ccc3nnc(-c4cccs4)n3n2)c1)c1ccccc1Cl,69
CCCCC1CCC(C(=O)NCCCn2nc(-c3ccncc3)ccc2=O)CC1 (stereo not drawn),65
Cc1ccc(NC(=O)C(=O)NCC(c2ccc3c(c2)CCCN3C)N2CCCC2)c(C)c1 (stereo not drawn),71
COC(=O)c1c(NC(=O)C(C)C)sc2c1CCN(Cc1ccccc1)C2,59
O=C(Nc1c(-c2cccs2)nc2ccccn12)c1ccc(Cl)c([N+](=O)[O-])c1,57
COc1ccc(-c2cc(-c3ccc(OC)cc3)c3c(N)c(C(=O)c4ccc(Cl)cc4)sc3n2)cc1,500
CCOc1ccc(C(=O)Nc2ccc(-c3ccc(NC(=O)c4ccc(OCC)cc4)c(OC)c3)cc2OC)cc1,62
N#C/C(=N/Nc1ccccc1Cl)S(=O)(=O)c1ccc(Cl)cc1,44
CCN1C(=O)C(C)(C)COc2ccc(NC(=O)COc3ccccc3C)cc21,68
CCc1ccccc1NC(=O)C1(c2cccs2)CCCC1,58
CC12CCC(C(=O)N3CCC(C(=O)O)CC3)(CC1=O)C2(C)C (stereo not drawn),58
Cc1ccc2occ(C=O)c(=O)c2c1,17*
CCN(CC)C(=O)CSC1=C(C#N)C(c2ccccc2F)C(C(=O)Nc2ccccc2OC)=C(C)N1 (stereo not drawn),58
COc1cc2cc(=O)[nH]c(C)c2cc1OC,50
CC1CCN(C(=O)CSc2nc(-c3ccccc3F)nc3c2c(=O)n(C)c(=O)n3C)CC1,70
Cc1cc2nnc(SCC(=O)Nc3ccccc3F)n2c2ccccc12,80
CCOC(=O)c1ccc(OCC2c3cc(OC)c(OC)cc3CCN2C(=O)c2cccc([N+](=O)[O-])c2)cc1 (stereo not drawn),56
O=C(COc1ccccc1Br)N1CCCCC1,57
N#CC(C#N)=C1CCC(=C(C#N)C#N)CC1,31*
CCN1CCCc2cc(CCNC(=O)c3ccc(OC)c(OC)c3)ccc21,61
O=c1c2scc(-c3cccc(Cl)c3)c2ncn1Cc1ccc(F)cc1,67

# Screening data: PubChem BioAssay, Small Molecule Screening Facility, UW Madison
